The text below walks through data of paper PMC11062922 (Nature Chemical Biology, 2023).

In one experiment the test system is AAK1. Set-up: species or system human, MV4-11 + K-562 + COLO205 + SK-N-BE2 + OVCAR-8. The note with it: read-out: apparent Kd, n = 1.
The test system of another experiment is BMP2K. Set-up: species or system human, MV4-11 + K-562 + COLO205 + SK-N-BE2 + OVCAR-8. The note with it: read-out: apparent Kd, compound concentrations: 100 nM and 1000 nM (sheet 'Samples'), n = 1.
The subject of another experiment is FLT4. Set-up: species or system human, MV4-11 + K-562 + COLO205 + SK-N-BE2 + OVCAR-8. The settings on record: read-out: apparent Kd, compound concentrations: 100 nM and 1000 nM (sheet 'Samples'), n = 1.
A further experiment relates to GSK3A. Details: species or system human, MV4-11 + K-562 + COLO205 + SK-N-BE2 + OVCAR-8. The note with it: read-out: apparent Kd, n = 1.
The test system of a further experiment is GSK3B. Set-up: species or system human, MV4-11 + K-562 + COLO205 + SK-N-BE2 + OVCAR-8. The settings on record: read-out: apparent Kd, n = 1.
The next experiment has as its system NUAK1. Set-up: species or system human, MV4-11 + K-562 + COLO205 + SK-N-BE2 + OVCAR-8. The note with it: read-out: apparent Kd, compound concentrations: 100 nM and 1000 nM (sheet 'Samples'), n = 1.
The next experiment concerns the target Q6ZSR9 (human, UniProt Q6ZSR9). Set-up: species or system MV4-11 + K-562 + COLO205 + SK-N-BE2 + OVCAR-8. The settings on record: read-out: apparent Kd, n = 1.
In a further experiment the test system is CLK1. Details: species or system human, MV4-11 + K-562 + COLO205 + SK-N-BE2 + OVCAR-8. The note with it: read-out: apparent Kd, n = 1.
Another experiment relates to CLK4. Details: species or system human, MV4-11 + K-562 + COLO205 + SK-N-BE2 + OVCAR-8. The note with it: read-out: apparent Kd, n = 1.
In a further experiment the test system is MELK. Set-up: species or system human, MV4-11 + K-562 + COLO205 + SK-N-BE2 + OVCAR-8. The settings on record: read-out: apparent Kd, compound concentrations: 100 nM and 1000 nM (sheet 'Samples'), n = 1.
For the next experiment, the system named is RET. Set-up: species or system human, MV4-11 + K-562 + COLO205 + SK-N-BE2 + OVCAR-8. The settings on record: read-out: apparent Kd, compound concentrations: 100 nM and 1000 nM (sheet 'Samples'), n = 1.
In a further experiment the test system is CSNK2A1;CSNK2A3. Details: species or system human, MV4-11 + K-562 + COLO205 + SK-N-BE2 + OVCAR-8. The settings on record: read-out: apparent Kd, compound concentrations: 100 nM and 1000 nM (sheet 'Samples'), n = 1.
Another experiment concerns CSNK2A2. Set-up: species or system human, MV4-11 + K-562 + COLO205 + SK-N-BE2 + OVCAR-8. The note with it: read-out: apparent Kd, compound concentrations: 100 nM and 1000 nM (sheet 'Samples'), n = 1.
In another experiment the test system is GAK. Details: species or system human, MV4-11 + K-562 + COLO205 + SK-N-BE2 + OVCAR-8. The settings on record: read-out: apparent Kd, n = 1.
For a further experiment, the system named is PKN1. Details: species or system human, MV4-11 + K-562 + COLO205 + SK-N-BE2 + OVCAR-8. The note with it: read-out: apparent Kd; compound concentrations:100 nM and 1000 nM (sheet 'Samples'); n = 1.
Another experiment has as its system PKN3. Set-up: species or system human, MV4-11 + K-562 + COLO205 + SK-N-BE2 + OVCAR-8. The note with it: read-out: apparent Kd; compound concentrations:100 nM and 1000 nM (sheet 'Samples'); n = 1.
A further experiment relates to SIK2. Set-up: species or system human, MV4-11 + K-562 + COLO205 + SK-N-BE2 + OVCAR-8. The note with it: read-out: apparent Kd; compound concentrations:100 nM and 1000 nM (sheet 'Samples'); n = 1.
Setting [1] is: compound concentrations:100 nM and 1000 nM (sheet 'Samples').

Each structure is given as a SMILES string. Like-named read-outs stand apart in the source and are kept apart here.

Q6ZSR9, sequence (Q6ZSR9 whole entry, looked up): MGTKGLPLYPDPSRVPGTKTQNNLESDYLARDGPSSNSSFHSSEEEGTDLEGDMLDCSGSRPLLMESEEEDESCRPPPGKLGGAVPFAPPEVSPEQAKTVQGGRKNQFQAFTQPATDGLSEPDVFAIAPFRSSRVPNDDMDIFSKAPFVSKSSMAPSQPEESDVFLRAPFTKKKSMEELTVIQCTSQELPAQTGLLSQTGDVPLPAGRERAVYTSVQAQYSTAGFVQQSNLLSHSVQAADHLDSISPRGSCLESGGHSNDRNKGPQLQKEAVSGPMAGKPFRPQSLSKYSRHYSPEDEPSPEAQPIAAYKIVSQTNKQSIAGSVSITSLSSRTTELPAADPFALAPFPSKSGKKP

Regarding `COc1cc[nH]c1/C=C1\C(=O)Nc2ccc([N+](=O)[O-])c(N3CC[C@@H](O)C3)c21` [RO0504985-000], the potency estimated from few doses is 46.2 nM with AAK1 (compound concentrations: 100 nM and 1000 nM (sheet 'Samples'), CATDS: 0.119322014743116); 33 nM in the experiment on BMP2K (CATDS: 0.146188418361926); 1020 nM in the experiment on FLT4 (CATDS: 3.5350973360848997E-2); 143 nM in the experiment with GSK3A (compound concentrations: 100 nM and 1000 nM (sheet 'Samples'), CATDS: 6.9215882134984696E-2); 99.7 nM in the experiment with GSK3B (compound concentrations: 100 nM and 1000 nM (sheet 'Samples'), CATDS: 8.07850710279054E-2); 50.6 nM in the experiment on NUAK1 (CATDS: 0.113358948941002). Further, the potency estimated from few doses in the experiment with Q6ZSR9 (compound concentrations: 100 nM and 1000 nM (sheet 'Samples'), CATDS: 0.13185454777653499) was 39 nM.
`CNc1nccc(-c2ccc3c(N)n[nH]c3c2)n1` [GSK2206003A]: the potency estimated from few doses in the experiment on AAK1 (compound concentrations: 100 nM and 1000 nM (sheet 'Samples'), CATDS: 0.11797009071744601) was 108 nM; in the experiment on BMP2K (CATDS: 5.7170227951540302E-2), 897 nM; with CLK1 (compound concentrations: 100 nM and 1000 nM (sheet 'Samples'), CATDS: 0.21779714475359599), 36.5 nM; with CLK4 (compound concentrations: 100 nM and 1000 nM (sheet 'Samples'), CATDS: 0.18290440862860499), 48 nM; in the experiment with MELK (CATDS: 0.103385588540624), 145 nM; in the experiment with Q6ZSR9 (compound concentrations: 100 nM and 1000 nM (sheet 'Samples'), CATDS: 0.14345562945172299), 73.1 nM. Further, the potency estimated from few doses in the experiment with RET (CATDS: 0.14057536576690199) is 76 nM.
Regarding `O=C1N=C(NCc2ccccc2Br)S/C1=C\c1ccc2ncccc2c1` [RO4506918-000], the potency estimated from few doses is 910 nM in the experiment with AAK1 (compound concentrations: 100 nM and 1000 nM (sheet 'Samples'), CATDS: 8.9232255617264805E-2); 202 nM in the experiment on CLK1 (compound concentrations: 100 nM and 1000 nM (sheet 'Samples'), CATDS: 0.17031966096866); 76.5 nM in the experiment with CLK4 (compound concentrations: 100 nM and 1000 nM (sheet 'Samples'), CATDS: 0.31130162986837101); 383 nM in the experiment with CSNK2A1;CSNK2A3 (CATDS: 0.124108593087182); 162 nM with CSNK2A2 (CATDS: 0.192604305943326); 804 nM with Q6ZSR9 (compound concentrations: 100 nM and 1000 nM (sheet 'Samples'), CATDS: 9.2903146742856602E-2).
For `NS(=O)(=O)c1ccc(NC=C2C(=O)Nc3ccc4ncsc4c32)cc1` [GW589933X], the potency estimated from few doses in the experiment with AAK1 (compound concentrations: 100 nM and 1000 nM (sheet 'Samples'), CATDS: 2.8569630231133399E-2) is 376 nM; in the experiment on BMP2K (CATDS: 4.4159404649836601E-2), 151 nM; with CLK1 (compound concentrations: 100 nM and 1000 nM (sheet 'Samples'), CATDS: 1.74105303489548E-2), 1590 nM; in the experiment on CLK4 (compound concentrations: 100 nM and 1000 nM (sheet 'Samples'), CATDS: 2.0435296344387299E-2), 913 nM; with CSNK2A1;CSNK2A3 (CATDS: 2.5198594058055201E-2), 510 nM; in the experiment on CSNK2A2 (CATDS: 3.3899738232558103E-2) it was 257 nM. The potency estimated from few doses is 888 nM in the experiment with FLT4 (CATDS: 2.0623462365067999E-2); 1250 nM in the experiment with GSK3A (compound concentrations: 100 nM and 1000 nM (sheet 'Samples'), CATDS: 1.8552119857048799E-2); 1630 nM in the experiment on MELK (CATDS: 1.7288492944947598E-2); 141 nM in the experiment with Q6ZSR9 (compound concentrations: 100 nM and 1000 nM (sheet 'Samples'), CATDS: 4.56646208861472E-2); 1170 nM in the experiment with RET (CATDS: 1.8914319657445101E-2).
Regarding `Cl.Cn1cc(C2=C(c3c4n(c5ccccc35)CCNC4)C(=O)NC2=O)c2ccccc21` [RO0318365-001], the potency estimated from few doses with AAK1 (compound concentrations: 100 nM and 1000 nM (sheet 'Samples'), CATDS: 5.2349611072723602E-2) is 1480 nM; with FLT4 (CATDS: 5.0705018296343198E-2), 1610 nM; in the experiment on GAK (compound concentrations: 100 nM and 1000 nM (sheet 'Samples'), CATDS: 6.7472142671723495E-2), 831 nM; with GSK3A (compound concentrations: 100 nM and 1000 nM (sheet 'Samples'), CATDS: 0.111142354700942), 357 nM; in the experiment on GSK3B (compound concentrations: 100 nM and 1000 nM (sheet 'Samples'), CATDS: 0.121394136436775) it was 314 nM; with Q6ZSR9 (compound concentrations: 100 nM and 1000 nM (sheet 'Samples'), CATDS: 5.14338241951754E-2), 1550 nM. Besides, the potency estimated from few doses in the experiment with RET (CATDS: 5.70762931789019E-2) is 1190 nM.
Regarding `Cc1occc1-c1nc(N)c(OC[C@@H](N)Cc2c[nH]c3ccccc23)cc1-c1cc2c(C)n[nH]c2cn1` [GSK1660450B], the potency estimated from few doses with AAK1 (setting [1]) was 1070 nM; with CLK1 (setting [1]) it was 339 nM; in the experiment with CLK4 (setting [1]), 441 nM; in the experiment with GAK (setting [1]), 38.2 nM; with GSK3A (setting [1]) it was 273 nM; with GSK3B (setting [1]) it was 62.6 nM. Also, the potency estimated from few doses in the experiment on PKN1 was 87.6 nM; in the experiment on PKN3, 845 nM; with Q6ZSR9 (setting [1]) it was 1670 nM; in the experiment on SIK2 it was 427 nM.
As for `CCC(CC)(CC)n1cnc2c(N)ncnc21` [SKF-97620], the potency estimated from few doses with AAK1 (compound concentrations: 100 nM and 1000 nM (sheet 'Samples'), CATDS: 2.5595683701841399E-2) is 1620 nM; in the experiment with CLK1 (compound concentrations: 100 nM and 1000 nM (sheet 'Samples'), CATDS: 2.7794407506576899E-2), 1260 nM; in the experiment with CLK4 (compound concentrations: 100 nM and 1000 nM (sheet 'Samples'), CATDS: 2.9101207913204901E-2), 1100 nM.
Turning to `CN(C)c1ccc2c(c1)/C(=C/Nc1ccc(S(N)(=O)=O)cc1)C(=O)N2` [GW416469X], the potency estimated from few doses with AAK1 (compound concentrations: 100 nM and 1000 nM (sheet 'Samples'), CATDS: 7.2948540677608101E-2) was 1640 nM; with BMP2K (CATDS: 7.3539976386738704E-2), 1600 nM; with CSNK2A2 (CATDS: 7.0643002799247095E-2), 1820 nM; in the experiment with FLT4 (CATDS: 7.3701429425290094E-2), 1590 nM; in the experiment with NUAK1 (CATDS: 0.318304060181621) it was 86.6 nM.
Consider `NS(=O)(=O)c1cccc(-c2ccc3c(NC(=O)C4CC4)n[nH]c3c2)c1` [SB-741905], for which the potency estimated from few doses was 1210 nM with AAK1 (compound concentrations: 100 nM and 1000 nM (sheet 'Samples'), CATDS: 0.126213197239569); 2410 nM with Q6ZSR9 (compound concentrations: 100 nM and 1000 nM (sheet 'Samples'), CATDS: 0.101605627816376).
On to `COc1ccc(CNC(=O)NC2CCN(c3ccnc(Nc4cc(OC)c(OC)c(OC)c4)n3)C2)cc1` (stereo not drawn) [GSK1379748A], for which the potency estimated from few doses was 1680 nM with AAK1 (compound concentrations: 100 nM and 1000 nM (sheet 'Samples'), CATDS: 0.347671640618193); 1710 nM in the experiment with Q6ZSR9 (compound concentrations: 100 nM and 1000 nM (sheet 'Samples'), CATDS: 0.34499454920455003).
